High-throughput results from PubChem BioAssay.
The list is not random: actives were taken first. Their share in the collection is about 21%.
DRD3 agonist: qHTS of D3 Dopamine Receptor Agonist: qHTS; D3R DiscoveRx beta-arrestin cells, luminescence, 90 min; max activation, %; 410,000 compounds, 0.58% hits; AID 652048, 2013; in the data active = max activation above about 30%; note: 0% is about no effect
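Cells at 1500/well, incubated overnight, then treated with pinned compounds (dopamine as control) for 90 min at 37 degrees C. DiscoveRx reagent added for 30 - 60 minutes at room temperature; luminescence read.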
IL-1B inflam inh: qHTS for Inhibitors of Inflammasome Signaling: IL-1-beta AlphaLISA Primary Screen; THP-1 LPS/ATP IL-1B secretion, AlphaLISA, 16 h; active compounds read low; activity change, % at 57.5 µM; 360,000 compounds, 4.7% hits; in the data active = activity change below about -50%; inconclusive = mostly about -30% to -49%; note: % is set by controls: 0 for no effect and ±100 for the full control effect
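THP-1 cells pretreated 1 hr with compounds (up to 57.5 uM final), then stimulated with LPS (250 ng/mL final) plus ATP (1.25 mM final); secreted IL-1B measured by AlphaLISA after 16 hr, decreased signal indicating inhibition.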
DT40 TDP1 CPT: qHTS for Inhibitors of human tyrosyl-DNA phosphodiesterase 1 (TDP1): qHTS in cells in presence of CPT | chicken DT40 Tdp1-/-;hTDP1 cells + 20 nM CPT, ATP luminescence, 48 h | Potency, µM (top dose mostly 46.2 µM), inactives show at the top dose activity change, negative = growth inhibition, most hits filed as inhibitors | 420,000 compounds, 12% hits | AID 686979, 2013; note: potency is the fitted concentration of half-maximal effect; % is set by controls: 0 for no effect and ±100 for the full control effect; nearly all actives have a fitted effect of over 55% in size
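Chicken DT40 Tdp1-/- cells stably complemented with human TDP1 were seeded at 400 cells/well in medium containing 20 nM camptothecin, exposed to pin-transferred compounds, and grown at 37 °C for at least 48 hr. Viability was read as ATP luminescence.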
D3 antag: qHTS of D3 Dopamine Receptor Antagonist: qHTS | D(3) dopamine receptor (Homo sapiens), P35462 | D3R cells, DiscoveRx beta-arrestin luminescence, antagonist mode; active compounds read low | 360,000 compounds, 2.5% hits | max response, negative = inhibition, %; in the data active = max response below about -50%; inconclusive = no clear call, values can overlap the other calls; note: % is set by controls: 0 for no effect and ±100 for the full control effect
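Cells plated overnight at 1500 cells/well, then exposed to library compounds with dopamine controls for 90 minutes at 37 degrees C. DiscoveRx reagent added for 30–60 minutes at room temperature; luminescence read, quantitative HTS format.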
ClpP mod: qHTS Assay for Activators of ClpP. ATP-dependent Clp protease proteolytic subunit (Bacillus subtilis (strain 168)), P80244. purified B. subtilis ClpP, FRET peptide cleavage, 20 min. Potency, µM (series often up to 57.5 µM), for the others: at the highest dose activity change, negative = active. 340,000 compounds, 1.9% hits. AID 651965, 2013; active = well fitted falling curve with a large enough effect; inconclusive = small, poorly fitted or top-dose-only effect; inactive = no such curve, though single readings can be large or run the other way; note: potency is the fitted concentration of half-maximal effect; the source files actives as falling curves though it sought activators and does not explain the sign; nearly all actives have a fitted effect of over 65% in size
Target sequence (P80244 whole entry, looked up): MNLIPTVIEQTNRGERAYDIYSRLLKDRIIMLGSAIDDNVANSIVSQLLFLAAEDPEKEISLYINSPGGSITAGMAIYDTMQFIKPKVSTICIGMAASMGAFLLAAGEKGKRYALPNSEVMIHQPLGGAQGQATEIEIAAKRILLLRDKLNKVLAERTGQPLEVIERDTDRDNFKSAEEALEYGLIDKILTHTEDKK
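FRET quenching reversal measured ClpP activation: 10 microg/mL B. subtilis ClpP at pH 8 with the FRET-FV decapeptide, read at 430 nm after 320 nm excitation. The 20-min minus 0-min signal was scaled between DMSO/no-enzyme wells and ADEP (5.8 microM final).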
TDP1 cell noCPT: qHTS for Inhibitors of human tyrosyl-DNA phosphodiesterase 1 (TDP1): qHTS in cells in absence of CPT; DT40 Tdp1-/- hTDP1 cells, no CPT, ATP luminescence, 48 h; 420,000 compounds, 15% hits; Potency, µM (top dose mostly 46.2 µM), inactives show at the highest dose activity change, negative = growth inhibition, hits mostly inhibitors; note: potency is the fitted concentration of half-maximal effect; % is set by controls: 0 for no effect and ±100 for the full control effect; nearly all actives have a fitted effect of over 55% in size
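Chicken DT40 Tdp1-/- cells complemented with human TDP1, screened without camptothecin (DMSO vehicle only), 400 cells/well. Compounds pin-transferred, cells incubated at 37 °C for at least 48 hr. Growth read as ATP-dependent luminescence (CellTiter-Glo, 30 min at RT).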
An asterisk follows results filed as active; ? = inconclusive; / = no result given; ! = not confirmed by another sample. Unless noted, calls come from the whole dose curve; as a rule, active = well fitted inhibition curve with a large enough effect; inconclusive = small, poorly fitted or top-dose-only effect; inactive = flat fitted curve, though single readings scatter.

SMILES | DRD3 agonist | IL-1B inflam inh | DT40 TDP1 CPT | D3 antag | ClpP mod | TDP1 cell noCPT
Cc1cccc(C)c1NC(=O)COC(=O)CN1C(=O)C2CCCCC2C1=O (centres undefined) | -1 | 21 | ? | -3 | -2% | -29%
COc1ccc(-c2csc(C(C)(O)c3ccccc3)n2)cc1 (centres undefined) | -12 | -16 | 16µM* | 0 | -17% | ?
COc1cccc(C2c3cc4c(cc3OC(NNC(N)=O)C2C)OCO4)c1O (centres undefined) | -9 | 33 | 4.6µM* | -5 | -6% | 4.1µM*
c1ccc2c(-c3c[nH]c4ccccc34)c3ccccc3nc2c1 | -4 | -19 | ? | -53* | -1% | 16µM*
Cc1ccc(C)c(Nc2nc(N)c3ccccc3n2)c1 | 14 | / | ? | -1 | / | 18µM*
CCCCn1c(N)c(N(CCOC)C(=O)COC(=O)CNC(=O)c2ccc(Cl)c(Cl)c2)c(=O)[nH]c1=O | -5 | 0 | 2% | 9 | -1% | 11%
COc1ccc(-c2ccc3nncn3c2)cn1 | -6 | 19 | 13% | 0 | ? | 0%
CC(O)(c1ccccc1)c1nc(-c2cccc(F)c2)cs1 (centres undefined) | -18 | -1 | 21µM* | ? | 1% | -22%
CN(C)CC/C=C1/c2ccccc2CSc2ccccc21 | -21 | / | ? | / | / | ?
CN(C(=O)COC(=O)c1ccc(Br)c(S(=O)(=O)N2CCOCC2)c1)C1CCCCC1 | 4 | 10 | ? | 0 | -21% | ?
COc1ccc(NC(=O)CN(C)CC(=O)c2c(C)[nH]c3ccccc23)cc1 | -18 | 4 | ? | -16 | -1% | ?
CCCCNC(=O)C1(C)CCN1C(=O)c1ccc2c(c1)CCO2 (centres undefined) | -8 | -1 | -24% | ? | -3% | -16%
N[C@@H](C(=O)O)c1cc(O)ccc1Cl | / | / | 2.4µM* | / | / | 1.2µM*
COc1cccc(NC(=O)CN(C)C(=O)CSCC(=O)Nc2ccc(C)cc2)c1 | -7 | 36 | -1% | -13 | 0% | -1%
COC(=O)N1CCC2(CC1)CN(c1ccccn1)C2 | / | / | 7% | / | / | -7%
CCn1nc(C)cc1C(=O)NC1CCCc2c1cnn2-c1ccc(C)c(C)c1 (centres undefined) | 20 | 24 | ? | -5 | -1% | ?
COc1ccccc1N1CCN(C(=O)COc2ccc(C)cc2Br)CC1 | 1 | -16 | -16% | 9 | -6% | ?
O=C(COc1ccc(F)cc1)Nc1nc(-c2ccccn2)cs1 | -1 | 21 | 7.3µM* | -2 | -13% | 7.3µM*
CC(C)CN(C(=O)CCC1CCCCC1)c1c(N)n(CC(C)C)c(=O)[nH]c1=O | 9 | 8 | ? | 2 | / | -19%
c1ccc(CN=C(NCc2ccccc2)NCc2ccccc2)cc1 | -5 | -80* | 2.3µM* | -7 | / | 2.9µM*
CCOC(=O)Nc1cc2c(C)cc(=O)oc2cc1C | 3 | -16 | 5% | 1 | 16µM* | 4%
CCn1cnnc1SCC(=O)NCC1COc2ccccc2O1 (centres undefined) | -4 | 0 | -2% | 0 | 0% | 1.8µM*
CN1CCC(=O)N([C@H](CSc2ccccc2)c2ccccc2)CC1 | -39 | 4 | ? | ? | -7% | 18µM*!
Cc1nn(-c2ccccc2)c(C)c1C(=O)NNC(=O)C(F)(F)F | -4 | / | 19% | 9 | / | -26%
COC(=O)c1ccc(NC(=S)N2CCN(Cc3ccc(Cl)cc3)CC2)cc1 | -5 | 14 | ? | -10 | -2% | 16µM*
CN(c1ccc(F)cc1)S(=O)(=O)c1ccc(Cl)c(C(=O)OCC(=O)NCc2ccco2)c1 | 0 | 13 | -7% | -18 | 1% | ?
c1cnn(-c2nc(N3CCOCC3)nc(N3CCOCC3)n2)c1 | 1 | ? | 6.5µM* | -22 | -8% | 5.8µM*
